Measurements as given in PubChem BioAssay AID1347165 (National Center for Advancing Translational Sciences (NCATS), 2019).
About 5,700 (2.6%) of roughly 220,000 compounds were called active. About 18% were inconclusive and are not listed. This excerpt belongs to a sample that is enriched for actives. Unmarked numbers belong to inactive results. Calls come from the whole dose curve; as a rule, active = well fitted inhibition curve with a large enough effect; inconclusive = small, poorly fitted or top-dose-only effect; inactive = no such curve, though single readings can be large or run the other way.

target: Lysine-specific demethylase 5B (Homo sapiens) (UniProt Q9UGL1); experiment: Primary screen for KDM5B Histone Demethylases FDH-coupled qHTS; details: FDH-coupled NADH fluorescence (FDH is formaldehyde dehydrogenase); series mostly up to 57.7 µM; activity change, negative = inhibition: at the top concentration; note: nearly all actives have a fitted effect of over 70% in size; for activity change, negative = inhibition: 0% is about no effect
Summary of the method: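 Coupled FDH/NAD⁺ fluorescence readout. KDM5BΔAP 200 nM final; compound titration, 10 min RT preincubation; substrate mix 12.5 µM H3K4me3, 25 µM 2-OG, 50 µM Fe(II), 100 µM ascorbate, 0.25 mM NAD⁺, 0.25 U/mL FDH; ΔRFU over 30 min.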
Potency is the fitted concentration of half-maximal effect.

Sequence of Lysine-specific demethylase 5B (Homo sapiens) (Q9UGL1 whole entry, looked up): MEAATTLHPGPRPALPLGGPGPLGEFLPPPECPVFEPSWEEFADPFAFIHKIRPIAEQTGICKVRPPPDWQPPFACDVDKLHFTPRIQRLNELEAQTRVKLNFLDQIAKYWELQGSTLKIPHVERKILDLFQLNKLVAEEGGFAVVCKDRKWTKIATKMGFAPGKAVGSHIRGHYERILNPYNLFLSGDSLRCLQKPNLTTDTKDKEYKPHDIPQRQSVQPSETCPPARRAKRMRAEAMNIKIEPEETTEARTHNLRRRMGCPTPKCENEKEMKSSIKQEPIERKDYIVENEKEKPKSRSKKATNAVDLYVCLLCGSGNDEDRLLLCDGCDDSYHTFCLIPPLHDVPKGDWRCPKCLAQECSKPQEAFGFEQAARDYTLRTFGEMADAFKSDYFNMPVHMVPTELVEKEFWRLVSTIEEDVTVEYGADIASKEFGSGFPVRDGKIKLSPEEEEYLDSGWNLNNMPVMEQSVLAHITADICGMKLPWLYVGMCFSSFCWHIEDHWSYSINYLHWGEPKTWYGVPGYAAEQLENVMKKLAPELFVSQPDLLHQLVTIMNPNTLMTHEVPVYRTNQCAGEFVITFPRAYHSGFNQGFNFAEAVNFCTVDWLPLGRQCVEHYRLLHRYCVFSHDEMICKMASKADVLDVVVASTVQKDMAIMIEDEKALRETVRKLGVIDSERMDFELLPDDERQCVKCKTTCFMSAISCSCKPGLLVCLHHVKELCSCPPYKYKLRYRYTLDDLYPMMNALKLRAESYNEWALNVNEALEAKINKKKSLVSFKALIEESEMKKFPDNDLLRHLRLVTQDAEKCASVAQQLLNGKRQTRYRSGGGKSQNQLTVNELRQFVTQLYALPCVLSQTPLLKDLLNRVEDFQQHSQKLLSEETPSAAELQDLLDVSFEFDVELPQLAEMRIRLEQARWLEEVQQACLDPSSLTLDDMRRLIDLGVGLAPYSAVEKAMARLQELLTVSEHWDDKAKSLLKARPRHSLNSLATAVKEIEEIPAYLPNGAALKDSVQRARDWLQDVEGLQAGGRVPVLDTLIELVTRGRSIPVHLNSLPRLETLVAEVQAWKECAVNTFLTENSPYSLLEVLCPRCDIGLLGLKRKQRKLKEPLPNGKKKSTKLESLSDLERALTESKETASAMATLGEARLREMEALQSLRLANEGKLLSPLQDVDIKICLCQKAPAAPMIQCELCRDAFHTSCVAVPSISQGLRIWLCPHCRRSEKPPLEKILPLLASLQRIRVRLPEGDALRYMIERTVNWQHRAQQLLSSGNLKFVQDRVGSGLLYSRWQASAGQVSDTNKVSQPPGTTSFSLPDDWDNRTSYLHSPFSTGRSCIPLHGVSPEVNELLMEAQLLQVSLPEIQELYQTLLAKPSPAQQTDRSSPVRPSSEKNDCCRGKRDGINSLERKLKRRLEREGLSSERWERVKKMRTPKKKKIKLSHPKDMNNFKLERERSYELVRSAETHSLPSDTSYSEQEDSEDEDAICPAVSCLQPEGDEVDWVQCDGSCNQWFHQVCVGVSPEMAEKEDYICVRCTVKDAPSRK

Compound | activity change, negative = inhibition | Potency
O=C(CSc1ncnc2sccc12)c1ccc2c(c1)OCCCO2 | 3.77% | 
CC1CCN(c2nc3ccccc3nc2C(C#N)S(=O)(=O)c2cccc(Cl)c2)CC1 (configuration not stated) | -18% | 
N#CCCC(C#N)Cn1nc(-c2ccccc2)c2ccccc2c1=O (configuration not stated) | 4.44% | 
Cc1ccc(C)c2c(=O)cc(CN3CCN(CCn4cncn4)CC3)[nH]c12 |  | 25.1 µM (active)
CC(=O)NCC1Cn2cccc2CN1Cc1ccccc1 (configuration not stated) |  | 28.2 µM (active)
COc1ccc(-c2ccc3nnc(CNC(=O)C(C)Oc4ccc(Cl)cc4)n3n2)cc1 (configuration not stated) |  | 28.2 µM (active)
O=C(c1cc(-c2ccc(O)cc2)on1)N1CCOCC1 | -11% | 
O=C(c1cccc(Br)c1)N1CCN(C2=NS(=O)(=O)c3ccccc32)CC1 | 13% | 
CC(=O)N1CCCC2(C1)CN(C)c1ccc(C(=O)NC3CC3)cc12 (configuration not stated) |  | 25.1 µM (active)
CC1(c2cccnc2)N(CCOc2ccccc2)C(=O)OC12CCN(C(=O)c1cccc(Cl)c1)CC2 (configuration not stated) | -16.2% | 
Cc1ccccc1-c1cc(C(=O)NCCN2CCNC2=O)c2c(c1)N(C)CCO2 |  | 39.8 µM (active)
Cc1cc(CNC(=O)c2ccc(-c3ccccc3Cl)o2)n(C)n1 |  | 20 µM (active)
COC(=O)[C@H](Cc1ccc(OC)cc1)NC(=O)[C@@H]1CN(C(=O)c2cccc(F)c2)CCN1C(=O)c1cccc(F)c1 | 26.6% | 
COCCn1c(-c2cccc(OC)c2)cnc1NC(=O)NCCc1ccccc1 | -4.88% | 
C=CCN1CCN(C(=O)C2CCCN(C(=O)c3ccccc3)CCC(=O)NCC2)CC1 (configuration not stated) | 12.5% | 
COCCn1ccc2cc(C(=O)Nc3ccc4c(c3)C(=O)N3CCC[C@H]3C(=O)N4)ccc21 | 9.94% | 
Cc1cccc(-c2noc([C@@H]3Cc4nc[nH]c4CN3C(=O)CCC(=O)O)n2)c1 | -20.1% [at 86.2 µM] | 
CCn1cc(-c2ccccc2)cc1C(=O)NCc1ccccn1 | -13.5% | 
CC(CC#N)NC(=O)c1cc2ccccc2cc1NC(=O)OC(C)(C)C (configuration not stated) | 40.3% | 
O=c1cc(-c2ccccn2)oc2c(-c3ccccc3F)nccc12 |  | 17.8 µM (active)
COc1cc(C(=O)N2CCC(c3ccncc3)CC2)cc(OC)c1OC | -2.26% | 
COc1ccc2nc(NC(=O)Nc3ccc(C)cc3)sc2c1 | 6.82% | 

Compound | activity change, negative = inhibition | Potency
O=C(NCc1cccnc1)c1nc(-c2ccc(Cl)nc2)c2cnccn12 |  | 63.1 µM (active)
Cc1ccc(-c2ccc3nnc(CNC(=O)c4cccnc4)n3n2)cc1C |  | 31.6 µM (active)
O=C(NC1CCN(c2cc(-c3ccc(F)cc3)[nH]n2)C1)c1cc2ccccc2[nH]1 (configuration not stated) |  | 8.91 µM (active)
CCOC(=O)N1CCN(Cc2cc(=O)oc3ccc(C)cc23)CC1 | -1.64% | 
Cc1cnc(C)c(N2CCN(C(=O)C3CCC(=O)N(CCc4cccc(F)c4)C3)CC2)n1 (configuration not stated) | 0.442% | 
CN(C)C(=O)c1cc(-c2cccc(C(F)(F)F)c2)c2nncn2n1 |  | 100 µM (active)
COC(=O)CNC(=O)CNC(=O)c1nn(-c2ccc(OC)cc2)c(=O)c2ccccc12 | -5.61% | 
CCc1ccc(OCC(=O)Nc2ccc(S(=O)(=O)NC(C)(C)C)cc2)cc1 | -20.3% | 
CCc1cccc(-n2c(SCc3nc4ccccc4o3)nnc2N2CCOCC2)c1 | -1.04% | 
CC(c1nc2ccccc2s1)N(C)C(=O)c1cccc(S(=O)(=O)Nc2ccc(Cl)cc2)c1 (configuration not stated) | 5.35% | 
CCc1ccccc1NC(=O)c1cc(C)nc2ccccc12 | 3.59% | 
COc1cccc(CN2CCN(Cc3ncccc3C)CC2)c1O | -54.2% | 
O=C(c1nc(-c2ccsc2)c2cnccn12)N1CCCC1 |  | 35.5 µM (active)
O=Cc1cc(Cl)ccc1O | 16.4% | 
Cc1cc(S(=O)(=O)c2cc3cc(F)cc(F)c3oc2=O)ccc1F | -3.98% | 
O=C(Nc1ccccc1C(F)(F)F)N1CCC(N2CCN(Cc3ccccn3)C(=O)C2=O)CC1 | 19.7% | 
CN(C)CCN(C)c1ccc(-c2nc(-c3ccccc3F)no2)cn1 |  | 28.2 µM (active)
Cc1cc(C)c(-c2cc(C(=O)Nc3ccccc3C(F)(F)F)[nH]n2)c(O)c1 | -15.4% | 
Cc1cccc(-c2cnc3n[nH]c(-c4ccc5c(c4)OCO5)c3n2)c1 | 7.1% [at 86.2 µM] | 
O=[S+]1([O-])NCC2(CCCN(Cc3ccncc3)C2)Oc2ncccc21 (configuration not stated) | -20% [at 115 µM] | 
C=CCNC(=O)C1N(C(C)C)C(=O)C12CCCCC2 (configuration not stated) | -10.2% | 
CCOc1ccc(NC(=O)CN(C)C(=O)Cn2c(=O)cnc3ccccc32)cc1OCC | 29.3% | 

Compound | activity change, negative = inhibition | Potency
COc1nc2nc(CC3CC3)n(C)c2cc1-c1cccc(NC(C)=O)c1 |  | 35.5 µM (active)
O=C(N[C@@H]1CN(Cc2cccnc2)C[C@H]1CO)c1cccnc1 | -2.06% | 
COCCNC(=O)c1cnc2n[nH]c(-c3ccccc3OC)c2n1 | -15.1% [at 86.2 µM] | 
Cc1ccc(C)c(-c2cc3c(=O)n(CCNC(=O)Cc4ccsc4)ccn3n2)c1 | 16.8% | 
CC(=O)Nc1cccc(C(=O)N2CCC3(CC2)NC(=O)N(c2cccc(Cl)c2)N3)c1 | -3.68% | 
O=C1c2cc(N3CCOCC3)nc(-c3cccnc3)c2CN1C1COC1 |  | 31.6 µM (active)
Cc1ccc(C)n1-c1nnc(N2CCC(C(=O)NCc3ccccc3Cl)CC2)s1 | -21.5% | 
COc1ccc(OC2CCN(C(C)=O)CC2)c(C(=O)NCc2snnc2C)c1 | 5.6% | 
CC(C)c1ccc(C(=O)OC2CCOC2=O)cc1 (configuration not stated) | 17.3% | 
CCc1noc(-c2cccn3c(CNC(=O)C(CC)c4ccccc4)nnc23)n1 (configuration not stated) |  | 28.2 µM (active)
CCOC(=O)C(NC(=O)/C=C/c1c(Cl)cccc1Cl)C(=O)OCC | 25.9% | 
O=C(NCc1ccc2c(c1)OCO2)c1noc(-c2ccc(F)cc2)n1 | 7.84% | 
CC1CCCC(NC(=O)c2ccccc2)C1C (configuration not stated) | 18.6% | 
COc1cccc(NC(=O)COc2cc(C)cc3oc(=O)cc(C)c23)c1 | -1.19% | 
NC(=O)CN1CCC(NC(=O)c2ccc(Oc3ccc(F)cc3)cc2)CC1 | 2.21% | 
CNc1nc(N2CC[C@H](N3CCN(C)CC3)[C@H](CCC(=O)O)C2)ncc1F |  | 14.1 µM (active)
Cc1ccc(CNC(=O)Cc2cn(C)c3ccccc23)cc1 | 31% | 
Cc1nn(-c2ccc(C(C)(C)C)cc2)c(C)c1[C@@H]1C=C[C@@H](NC(=O)c2ccco2)C1 |  | 31.6 µM (active)
CC(C)CC(=O)N1CCCN(c2nnc3ccccn23)CC1 |  | 25.1 µM (active)
C=C(Br)CN1CCCC1 | -17.3% | 
CN(C)C[C@@H]1CN(c2ccncn2)C[C@H]1NC(=O)c1cc(C2CC2)[nH]n1 | -3.97% | 
CCCCCC1CC(COc2ccccc2)OC1=O (configuration not stated) | 26.8% | 

Compound | activity change, negative = inhibition | Potency
O=C(NCCc1noc(-c2ccccc2)n1)C1CC1 | 24% | 
CCN(CCCNC(=O)c1nn(-c2ccc(OC)cc2)c(=O)c2ccccc12)Cc1ccccc1 | -6.9% | 
Cc1ncsc1C(=O)NCc1ccc(N2CCCCCC2)nc1 | 11.7% | 
CCOc1ccccc1NC(=O)NC1CCCCCCC1 | 25.5% | 
O=C(NC1CCCN(c2cc(-c3ccccc3)[nH]n2)C1)c1cccc(Cl)c1 (configuration not stated) | -14.6% | 
CC(C)(C#N)C(=O)NCCc1ccc(OCc2ccccc2)cc1 | 18% | 
Cc1ccc(C(=O)NC2CCN(C(=O)Nc3ccc(F)cc3)CC2)cc1 | 21.4% | 
N#Cc1cccc(Cn2c(=O)c3c(ncn3C3CCCC3)n(Cc3ccccc3)c2=O)c1 | 6.91% | 
CC(=O)c1ccc(NC(=O)COC(=O)C2CCN(c3ccc(C(F)(F)F)cn3)CC2)cc1 | -18.1% | 
Cc1[nH]c2ccccc2c1C(=O)C(C)Sc1nnc(C2CC2)o1 (configuration not stated) | 1.67% | 
CC(C)Cn1cncc1CNC(=O)c1ccc2nc(-c3ccc(F)cc3)cn2c1 |  | 25.1 µM (active)
O=C(O)CNS(=O)(=O)c1cccc(F)c1 | -20.7% | 
COc1ccccc1C(=O)N1CCN(c2cc(C(F)(F)F)ncn2)CC1 | -12.6% | 
COCCC(=O)NCC1Cn2cccc2C(=O)N1Cc1ccccc1 (configuration not stated) | -21.7% | 
COc1ccc(NC(=O)CSc2nccn2-c2cccc(C(F)(F)F)c2)cc1 | 2.82% | 
COc1cccc(S(=O)(=O)NCc2ccc(C(=O)NCc3ccccn3)cc2)c1 | -7.31% | 
N#Cc1c(N)n[nH]c1CCCNc1nc(-c2ccncc2)nc2ccccc12 | -4.51% | 
Cc1ccc(NC(=O)c2ccccc2SCC(=O)NC2CC2)c(C)c1 | -7.22% | 
Cc1cccc(C(=O)N2CCC(OC3CCN(Cc4ccccc4)CC3)CC2)c1 | 13.2% | 
CCCn1c(=O)n(CC(=O)Nc2ccc(C)c(F)c2)c(=O)c2c1nc(C)n2CCOC | -4.01% | 
Cc1nc(C(=O)N2CC[C@H](N3CCN(C)CC3)[C@H](CCCO)C2)cs1 | -27.3% | 
COC(=O)[C@@H](NC(=O)Nc1cc(-c2n[nH]c(=O)c3ccccc23)ccc1C)C(C)C | -3.59% | 

Compound | activity change, negative = inhibition | Potency
Cc1ccc(Nc2nnc(-c3ccc(C)c(S(N)(=O)=O)c3)c3ccccc23)c(C)c1 | -1.74% | 
COCCNC(=O)Cc1c[nH]c2ncc(-c3cccnc3OC)cc12 |  | 31.6 µM (active)
Cc1ccc(NC(=O)N2CCC(OC3CCN(S(C)(=O)=O)CC3)CC2)cc1F | 22.8% | 
CC(=O)Nc1ccc(S(=O)(=O)Nc2c(NC3CCCC3)c3ccccc3oc2=O)cc1 | 13.6% | 
CNC(=O)CCN(C)c1nccc(-c2ccc(C)nc2C)n1 |  | 25.1 µM (active)
CCOC(=O)N1CCC(NC(=O)CS(=O)Cc2nc(-c3ccccc3F)oc2C)CC1 (configuration not stated) | 4.01% | 
O=C(NCc1ccccn1)C1c2ccccc2C(=O)N(C2CCCC2)C12CCCC2 (configuration not stated) | 22.4% | 
CCc1ccc(N/C(N)=N/c2nc(C)cc(C)n2)cc1 | 16.5% | 
O=C(COC(=O)c1cc2ccccc2[nH]1)NCc1ccc(F)cc1 | -15.2% | 
CC1(C)Cc2c(sc3c2c(=O)n(CCO)c(=O)n3CCc2ccccc2)CO1 | 5.34% | 
CCC(C)c1ccc(NC(=S)N2CCCC2)cc1 (configuration not stated) | -10.6% | 
COc1ccc(CNC(=O)COC(=O)C(CCSC)N2C(=O)c3ccccc3C2=O)cc1 (configuration not stated) | -3.03% | 
CNC(=O)[C@@H]1CN(C(=O)c2n[nH]c3ccccc23)C[C@H]1COC | -15.7% | 
O=C(/C=C/c1ccccc1)Nc1cccc2c1CCCC2 | 24.1% | 
O=C(NC1CCCN(c2cc(-c3ccc(Cl)cc3)[nH]n2)C1)c1ccncc1 (configuration not stated) | -2.2% | 
O=C(NC1CCN(c2cc(-c3ccccc3)[nH]n2)CC1)c1cccs1 | 5.39% | 
COc1ccc(N2CCN(C3CCCN(CC(=O)N(C)C(C)C)C3)CC2)cc1 (configuration not stated) | -16.9% | 
CCC1(C)CC(CC(=O)OC(C)CN(C)C)(c2ccccc2)CCO1 (configuration not stated) | 32.5% | 
Cc1ccc2[nH]cc(CCNC(=O)c3ccccc3C)c2c1 | 6.05% | 
